An excerpt weighted towards active compounds, which were near 19% of everything screened.
Cycloheximide cs – affects cycloheximide protein synthesis inhibition readout, counter-screen | 12% of 300,000 active | max response, % | cell reporter, cycloheximide protein synthesis inhibition counterscreen; in the data active means max response mostly above about 13%, no sharp cut-off; inactive means mostly below about 14%; further: read at 38.3 µM for the half of the compounds with a filed dose; 0% is about no effect
Pf growth 48h – inhibits P. falciparum growth in the first generation, 48 h | AID 504832 | Potency, µM (doses to about 28.7 µM), without a hit: at the highest dose activity change, negative = inhibition, usual class: inhibitors | P. falciparum luciferase growth in erythrocytes, 48 h | 5.9% of 310,000 active; further: potency means the concentration at half of the fitted maximal effect; on the % scale 0 is the no-effect control and ±100 the full control effect
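Cell-based growth assay: transgenic P. falciparum expressing firefly luciferase, cultured in red cells within RPMI 1640 containing 0.5% w/v Albumax, 24 mM bicarbonate and gentamycin. A drop in luciferase activity indicates inhibition.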
Shiga toxin inh – Shiga toxin inhibition | Vero cells, Shiga toxin protein synthesis inhibition reporter | inhibition, % at 38.7 µM | 9.2% of 290,000 active | AID 2315; in the data active means inhibition mostly above about 28%, no sharp cut-off; inactive means mostly below about 43%; further: 0% is about no effect
Marburg entry inh – inhibitors of Marburg virus binding or cell entry; Marburg virus pseudotyped entry inhibition, cell reporter; Potency, µM (top dose mostly 37.8 µM), without a hit: top-dose activity change, negative = inhibition, hits mostly inhibitors; 1.8% of 300,000 active; AID 540276; calls by dose curve; tested in HEK293 cells; further: potency means the concentration at half of the fitted maximal effect; on the % scale 0 is the no-effect control and ±100 the full control effect
LASV entry inh – blocks Lassa virus binding to or entry into cells | Lassa virus pseudotype entry inhibition, cell reporter | Potency, µM (highest dose often 37.9 µM), for the others: at the top dose activity change, negative = inhibition, hits mostly inhibitors | 1.2% of 300,000 active; calls by dose curve; tested in HEK293 cells; further: potency means the concentration at half of the fitted maximal effect; on the % scale 0 is the no-effect control and ±100 the full control effect; nearly all actives have a fitted effect of over 50% in size
Pf growth 96h – P. falciparum growth inhibition at 96 hours; P. falciparum luciferase reporter growth, 96 h; Potency, µM (series often up to 28.7 µM), without a hit: top-dose activity change, negative = inhibition, hits mostly inhibitors; 6.9% of 320,000 active; further: potency means the concentration at half of the fitted maximal effect; on the % scale 0 is the no-effect control and ±100 the full control effect
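Two-generation exposure (96 h) targets delayed-death phenotype. Reporter parasites carrying integrated firefly luciferase, in red cells at 2% hematocrit and 0.05% parasitemia final, kept at 37 C, 5% CO2; luminescence loss indicates inhibition.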
The depositor's hits bear a star; i = inactive; ? = inconclusive; nt = no result shown; [ ] = another dose, or the depositor's remark. Unless noted, the call rests on the fitted dose curve; in most records, active means well fitted inhibition curve with a large enough effect; inconclusive means small, poorly fitted or top-dose-only effect, or another doubt; inactive means no such curve, though single readings can be large or run the other way.

SMILES	Cycloheximide cs	Pf growth 48h	Shiga toxin inh	Marburg entry inh	LASV entry inh	Pf growth 96h
CC(C)(C)c1ccc(C(=O)C2CCCN(Cc3ccon3)C2)cc1 (configuration not stated)	22*	69%	33*	nt	nt	?
Cc1ccc(S(=O)(=O)N2CCCC2C(=O)NCc2ccccc2Cl)cc1 (configuration not stated)	-5	-15%	-11	nt	nt	?
Oc1ccc2ccccc2c1CN1CCCC1	-3	13µM*	-2	-5%[46.1 µM]	-15%	38%
COc1ccccc1NC(=O)c1ccccc1Oc1ccccc1	-1	?	-3	nt	nt	?
CC1(C)OC(c2ccccc2)=C/C(=C\C=N\NC(=O)c2ccncc2)O1	-1	?	4	-27%[46.1 µM]	-7%	?
CC(C)C[C@H]1C(=O)N2CCC[C@H]2[C@]2(O)O[C@](NC(=O)[C@@H]3C=C4c5cccc6[nH]c(Br)c(c56)C[C@H]4N(C)C3)(C(C)C)C(=O)N12	-1	nt	-2	?	?	nt
O=C1O[C@@H](N2CCN(C/C=C\c3ccccc3)CC2)c2ccccc21	nt	nt	nt	3%	nt	nt
Cc1cccc(-c2cc3nc4c(c(NCc5ccco5)n3n2)CCCC4)c1	57*	-11%	126*	?	?	0%
CC(=O)O[C@H]1C(=O)[C@@]2(C)C([C@H](OC(=O)c3ccccc3)[C@]3(O)C[C@H](OC(=O)[C@H](O)[C@@H](NC(=O)c4ccccc4)c4ccccc4)C(C)=C1C3(C)C)[C@]1(OC(C)=O)CO[C@@H]1C[C@H]2O (some centres not stated)	-3	?	8	nt	nt	?
O=C(/C=C/c1ccco1)NC(=S)Nc1cc(-c2nc3ccccc3s2)ccc1Cl	58*	40%	94*	?	-23%	-13%
CC1(C)CC(N2CCCC2)=CC(=[N+]2CCCC2)C1	6	1.5µM*	-4	2.1µM*	?	0.33µM*
O=C(COC(=O)Cc1ccccc1)Nc1cc(S(=O)(=O)N2CCOCC2)ccc1N1CCCC1	1	-10%	8	3%	16%	-5%
O=C(c1ccc(NS(=O)(=O)c2ccc3[nH]c(=O)[nH]c3c2)cc1)N1CCN(c2ccccc2O)CC1	nt	3%	nt	22%[46.1 µM]	-1%	?
CC(/C=N/N1CCN(c2ccccc2)CC1)=C\c1ccco1	44*	63%	37	?	16%	i
COc1ccc(-c2nnc3sc(-c4cccs4)nn23)cc1OC	1	-9%	-3	0%	0%	12µM*
Cc1ncsc1CCOC(=O)C1C2CC3CC(C2)CC1C3 (configuration not stated)	-2	?	-4	9%	?	13µM*
COc1cc2c(cc1OC)CN(CC(=O)NC(=O)NCc1ccccc1)CC2	2	9.3µM*	-11	2%[46.1 µM]	-18%[46.1 µM]	?
COc1cccc(=O)c2c(C)n(-c3cc(C)cc(C)c3)c(C)c12	-2	3.3µM*	-7	?	-7%	2.6µM*
Cc1ccc(OC(=O)c2ccc(C)c(C)c2)cn1	34*	1%	52*	13%	13%	?
COc1ccc(CN2CCCC(C(=O)c3cccc(OC(C)C)c3)C2)cc1Cn1cccn1 (configuration not stated)	9	9.3µM*	-12	nt	nt	-30%
O=S(=O)(c1ccccc1)N1CCN(c2nnc(-c3ccccc3)c3ccccc23)CC1	0	?	-9	?	?	4.1µM*
Cc1c(N(C(=O)CNC(=O)c2ccccc2)C2(C(=O)NC3CCCC3)CCCCC2)c(=O)n(-c2ccccc2)n1C	-3	3.7µM*	3	-3%[46.1 µM]	12%	?
Cc1cc(OC(C)C(=O)NCc2ccncc2)c2c3c(c(=O)oc2c1)CCCC3 (configuration not stated)	5	-17%	-11	nt	nt	-10%
CCc1nnc(NC(=O)c2cc(S(=O)(=O)N3CCN(c4ccccc4)CC3)ccc2Cl)s1	6	-2%	28	0%	-4%	6%
CCCCCSc1nc(C)c(CC(=O)O)c(=O)[nH]1	-4	10%	-10	10%	19%	4%
SMILES	Cycloheximide cs	Pf growth 48h	Shiga toxin inh	Marburg entry inh	LASV entry inh	Pf growth 96h
COc1ccc(NC(=O)COC(=O)Cc2c(F)cccc2Cl)cc1OC	21*	-2%	46	8%[46.1 µM]	6%	0%
CCCOc1ccc(C(=O)NCCN2CCOCC2)cc1	-4	32%	nt	16%	7%	?
COc1ccc(C(CCN2CCCCC2)c2c(OC)cc(OC)c3c(-c4ccccc4)cc(=O)oc23)cc1 (configuration not stated)	-12	10µM*	-17	nt	nt	9.3µM*
COc1ccc(N=C2S/C(=C\c3cccs3)C(=O)N2CC(C)C)cc1	-4	?	-18	-11%	-15%	3.7µM*
O=c1cc(N2CCCCC2)c(-c2ccccc2)nn1Cc1ccc(F)cc1	-4	?	-2	?	-25%[46.1 µM]	13µM*
NS(=O)(=O)c1ccccc1	-3	?	-3	-3%	18%	48%
CC(C)(C)c1ccc(C(=O)Nc2nnc(Cc3c[nH]c4ccccc34)s2)cc1	12	8%	13	13%	?	?
O=C(CSc1cccc2cccnc12)N/N=C/c1cccc(O)c1	-3	-13%	17	nt	nt	25%
CS(=O)(=O)N1CCN(c2nnc(-c3ccccc3)c3ccccc23)CC1	-4	-24%	-19	?	-30%	-7%
COc1ccccc1Oc1nc2c(c(=O)n(Cc3ccccc3F)c(=O)n2C)n1C	-2	-25%	-9	-1%[46.1 µM]	-9%	15µM*
Cc1ccc(S(=O)(=O)N2CCOCC2)cc1NC(=O)CSc1n[nH]c(N)n1	-1	-19%	-6	nt	nt	-7%
CC(C)c1ccc(NC(=O)CCS(=O)(=O)c2ccc3c(c2)CC(=O)N3C)cc1	nt	nt	nt	nt	23%[46.1 µM]	nt
O=C(CSCc1ccco1)c1cccs1	39*	nt	82*	11%	?	154%
O=C(NCc1ccccc1)c1cccc(COc2cc(Cl)ccc2Cl)c1	41*	18%	118*	?	?	?
CCCC1=Nc2cc(C(=O)N3CCC(C(=O)OCC)CC3)ccc2Sc2ccccc21	-2	8.3µM*	-10	6%[46.1 µM]	?	9.3µM*
C/C(=N/NC(=O)c1ccccc1O)c1ccc(N2C(=O)C3CCCCC3C2=O)cc1 (configuration not stated)	22*	43%	56*	29%	-4%	6%
CCOc1ccc2nc(NC(=O)c3ccc(OC)c(S(=O)(=O)N4CCOCC4)c3)sc2c1	2	nt	0	?	?	?
COC(=O)c1ccccc1NC(=S)N(Cc1ccc2c(c1)OCO2)Cc1cc2ccc(C)cc2[nH]c1=O	0	9.3µM*	-25	?	-31%	?
O=C(CCC1CCCCC1)NCc1cccnc1	2	4%	18	1%[46.1 µM]	7%[46.1 µM]	-10%
COc1ccc(C(=O)N2CCSCC2)cc1OC1CCN(C(C)=O)CC1	6	15%	-24	25%	10%	8%
